PubChem BioAssay AID1159580 (chemical genetic matrix, 2015)
About 2,000 (36%) of roughly 5,500 compounds were called active. Not shown: some 18% with an inconclusive outcome. Rule as the data show it: active = normalized growth mostly below about 0.91 (no sharp cut-off); inconclusive = no clear call, values can overlap the other calls; inactive = mostly above about 0.92. Some of the results follow.

Assay: chemical genetic growth profiling, strain panel (AID 1159580);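 also: tested at 20 µM; growth read once vehicle control cultures reached saturation at 30 °C; 1 = growth at the plate median or of vehicle wells; lower values mean less growth of the strain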
Details: growth OD

Measured: normalized growth

COc1c(O)cc(O)cc1O
inactive: S. cerevisiae deletion strains, locus YJR066W, strain TOR1, hits give low values 0.977 | S. cerevisiae deletion strains, locus YKL009W, strain mrt4, hits give low values 1.07 | S. cerevisiae deletion strains, locus YKL068W, hits give low values 0.995 | S. cerevisiae deletion strains, locus YKL085W, strain MDH1 (second series), hits give low values 1.02 | S. cerevisiae deletion strains, locus YKL085W, strain MDH1, hits give low values 1.02 | S. cerevisiae deletion strains, locus YKL160W, strain elf1, hits give low values 1.02 | S. cerevisiae deletion strains, locus YKR001C, strain vps1, hits give low values 1.01 | S. cerevisiae deletion strains, locus YKR026C, strain gcn3, hits give low values 0.991 | S. cerevisiae deletion strains, locus YKR091W, strain srl3, hits give low values 0.996 | S. cerevisiae deletion strains, locus YLL001W, strain dnm1, hits give low values 0.999 | S. cerevisiae deletion strains, locus YLL026W, hits give low values 0.994 | S. cerevisiae deletion strains, locus YLL041C, strain sdh2, hits give low values 0.996 | S. cerevisiae deletion strains, locus YLR027C, strain aat2, hits give low values 0.985 | S. cerevisiae deletion strains, locus YLR039C, strain RIC1, hits give low values 1.06 | S. cerevisiae deletion strains, locus YLR058C, strain SHM2, hits give low values 1.01 | S. cerevisiae deletion strains, locus YLR102C, strain apc9, hits give low values 0.987 | S. cerevisiae deletion strains, locus YLR113W, strain HOG1, hits give low values 1.03 | S. cerevisiae deletion strains, locus YLR221C, strain rsa3, hits give low values 0.992 | S. cerevisiae deletion strains, locus YLR258W, strain gsy2, hits give low values 0.997 | S. cerevisiae deletion strains, locus YLR262C, strain YPT6 (second series), hits give low values 1.02 | S. cerevisiae deletion strains, locus YLR262C, strain YPT6, hits give low values 1.08 | S. cerevisiae deletion strains, locus YLR268W, strain sec22, hits give low values 1.05 | S. cerevisiae deletion strains, locus YLR320W, strain mms22, hits give low values 0.994 | S. cerevisiae deletion strains, locus YLR330W, strain CHS5, hits give low values 1.01 | S. cerevisiae deletion strains, locus YLR342W, strain FKS1 (second series), hits give low values 1.08 | S. cerevisiae deletion strains, locus YLR342W, strain FKS1, hits give low values 0.997 | S. cerevisiae deletion strains, locus YLR357W, strain rsc2, hits give low values 0.958 | S. cerevisiae deletion strains, locus YLR370C, strain arc18, hits give low values 0.992 | S. cerevisiae deletion strains, locus YLR371W, strain rom2, hits give low values 0.984 | S. cerevisiae deletion strains, locus YLR384C, strain iki3, hits give low values 1 | S. cerevisiae deletion strains, locus YLR418C, strain cdc73, hits give low values 0.988 | S. cerevisiae deletion strains, locus YML016C, strain PPZ1, hits give low values 0.994 | S. cerevisiae deletion strains, locus YML032C, strain rad52, hits give low values 1.02 | S. cerevisiae deletion strains, locus YML120C, strain ndi1, hits give low values 1 | S. cerevisiae deletion strains, locus YML124C, strain tub3, hits give low values 0.997 | S. cerevisiae deletion strains, locus YMR058W, strain fet3, hits give low values 1.01 | S. cerevisiae deletion strains, locus YMR078C, strain ctf18, hits give low values 0.986 | S. cerevisiae deletion strains, locus YMR125W, strain sto1, hits give low values 0.992 | S. cerevisiae deletion strains, locus YMR129W, hits give low values 0.99 | S. cerevisiae deletion strains, locus YMR205C, strain PFK2, hits give low values 0.997 | S. cerevisiae deletion strains, locus YMR223W, strain ubp8, hits give low values 1.01 | S. cerevisiae deletion strains, locus YMR231W, strain pep5, hits give low values 0.967 | S. cerevisiae deletion strains, locus YMR307W, strain GAS1, hits give low values 1.08 | S. cerevisiae deletion strains, locus YNL067W, strain RPL9B, hits give low values 1 | S. cerevisiae deletion strains, locus YNL071W, strain lat1, hits give low values 1 | S. cerevisiae deletion strains, locus YNL128W, strain TEP1, hits give low values 1.04 | S. cerevisiae deletion strains, locus YNL183C, strain NPR1, hits give low values 0.988 | S. cerevisiae deletion strains, locus YNL209W, strain ssb2, hits give low values 1.02 | S. cerevisiae deletion strains, locus YNL233W, strain BNI4, hits give low values 0.99 | S. cerevisiae deletion strains, locus YNL248C, strain rpa49, hits give low values 1 | S. cerevisiae deletion strains, locus YNL250W, strain rad50, hits give low values 0.956 | S. cerevisiae deletion strains, locus YNL271C, strain bni1, hits give low values 0.994 | S. cerevisiae deletion strains, locus YNL298W, strain CLA4, hits give low values 0.998 | S. cerevisiae deletion strains, locus YNL307C, strain MCK1, hits give low values 0.998 | S. cerevisiae deletion strains, locus YNL322C, strain KRE1 (second series), hits give low values 0.987 | S. cerevisiae deletion strains, locus YNR049C, strain mso1, hits give low values 0.994 | S. cerevisiae deletion strains, locus YNR052C, strain pop2, hits give low values 0.985 | S. cerevisiae deletion strains, locus YOL012C, strain htz1 0.85 | S. cerevisiae deletion strains, locus YOL147C, strain pex11, hits give low values 1 | S. cerevisiae deletion strains, locus YOR001W, strain rrp6, hits give low values 1.01 | S. cerevisiae deletion strains, locus YOR061W, strain CKA2, hits give low values 1.01 | S. cerevisiae deletion strains, locus YOR069W, strain VPS5, hits give low values 0.986 | S. cerevisiae deletion strains, locus YOR070C, strain gyp1, hits give low values 1.02 | S. cerevisiae deletion strains, locus YOR080W, strain dia2, hits give low values 0.99 | S. cerevisiae deletion strains, locus YOR083W, strain WHI5, hits give low values 1.01 | S. cerevisiae deletion strains, locus YOR106W, strain vam3, hits give low values 1.04 | S. cerevisiae deletion strains, locus YOR136W, strain idh2, hits give low values 0.991 | S. cerevisiae deletion strains, locus YOR144C, strain elg1, hits give low values 1 | S. cerevisiae deletion strains, locus YOR184W, strain ser1, hits give low values 1.1 | S. cerevisiae deletion strains, locus YOR231W, strain MKK1, hits give low values 1.04 | S. cerevisiae deletion strains, locus YOR265W, strain rbl2, hits give low values 1.02 | S. cerevisiae deletion strains, locus YOR270C, strain vph1, hits give low values 1.04 | S. cerevisiae deletion strains, locus YOR290C, strain snf2, hits give low values 1.01 | S. cerevisiae deletion strains, locus YOR316C, strain cot1, hits give low values 0.99 | S. cerevisiae deletion strains, locus YPL051W, strain arl3, hits give low values 1 | S. cerevisiae deletion strains, locus YPL055C, strain LGE1, hits give low values 1.07 | S. cerevisiae deletion strains, locus YPL078C, strain atp4, hits give low values 1.01 | S. cerevisiae deletion strains, locus YPL106C, strain sse1, hits give low values 0.986 | S. cerevisiae deletion strains, locus YPL240C, strain hsp82, hits give low values 1 | S. cerevisiae deletion strains, locus YPL241C, strain CIN2, hits give low values 1.01 | S. cerevisiae deletion strains, locus YPL256C, strain CLN2, hits give low values 1.02 | S. cerevisiae deletion strains, locus YPR119W, strain clb2, hits give low values 0.997 | S. cerevisiae deletion strains, locus YPR141C, strain kar3, hits give low values 0.971 | S. cerevisiae deletion strains, locus YPR163C, strain tif3, hits give low values 0.997 | S. cerevisiae deletion strains, locus YPR167C, strain met16, hits give low values 0.992 | S. cerevisiae deletion strains, strain wtn01, hits give low values 1.03 | S. cerevisiae strains, strain wild type, hits give low values 1.05
